From PubChem BioAssay
Entries with a potency or affinity are not part of this list. Calls of active or inactive are those of the source. The rule behind the calls is not given here.

The compounds below were run against Plasmodium falciparum protein kinase 6 (PK6, PF3D7_1337100) (UniProt Q8IDW1) (assay: PfPK6 kinase inhibitors, biochemical, TCAMS library (AID 1159586)). Conditions: recombinant PfPK6, Kinase-Glo ATP depletion luminescence.
Sequence of Plasmodium falciparum protein kinase 6 (PK6, PF3D7_1337100) (Q8IDW1 1-305): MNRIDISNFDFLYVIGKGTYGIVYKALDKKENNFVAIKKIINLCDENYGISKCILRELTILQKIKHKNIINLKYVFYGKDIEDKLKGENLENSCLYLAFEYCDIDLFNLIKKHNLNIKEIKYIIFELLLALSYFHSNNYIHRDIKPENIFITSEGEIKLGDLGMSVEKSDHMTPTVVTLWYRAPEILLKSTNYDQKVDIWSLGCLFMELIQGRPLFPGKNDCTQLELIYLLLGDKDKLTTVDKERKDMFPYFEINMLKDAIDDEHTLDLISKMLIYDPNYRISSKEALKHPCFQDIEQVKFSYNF

outcome, inactive:
COC(=O)C(=C(C)C)N1C(=O)[C@@H](NC(=O)OCc2ccccc2)[C@H]1SS[C@@H]1[C@H](NC(=O)OCc2ccccc2)C(=O)N1C(C(=O)OC)=C(C)C, CCCCN(CCCC)CCC(O)C(=Cc1ccc(Cl)cc1Cl)c1ccc(C(F)(F)F)cc1N (centres undefined), CCc1ccc(-n2cc(C(=O)c3cc(Br)ccc3O)cc(C#N)c2=O)cc1, Oc1cccc(Nc2ccnc3cc(-c4cc5ccccc5o4)ccc23)c1, Cc1cc(C2CCN(CCCCNC(=O)c3ccc(NC(=O)c4ccc(Cl)cc4)cc3)CC2)c(C)cc1OCc1ccncc1, COc1ccc2nccc(NN=Cc3ccc([N+](=O)[O-])cc3)c2c1, COc1ccccc1C1CCN(C2CCC(NC(=O)c3cc(-c4ccc(Cl)cc4)cs3)CC2)CC1 (centres undefined), Cc1cc(Nc2ccc(Cl)cc2)n2nc(C(F)(F)F)nc2n1, COc1ccc2nccc([C@@H](O)CN3CCC(NCc4cc5ccccc5[nH]c4=O)CC3)c2c1, Nc1c(Cl)cc(C(O)CNCCCCCOCCc2ccccc2)cc1C(F)(F)F (centres undefined), COc1ccc(-c2cnc3ccc(NCc4ccc(F)cc4)nn23)cc1OC, CCCN(CCC)C(=O)c1cc(C(=O)N[C@@H](Cc2ccccc2)[C@H](O)CNC2CC2)cc(N2CCCCS2(=O)=O)c1, CN(C)CCOc1ccc(-c2cc(-c3ccc(Cl)c(O)c3)c(-c3ccncc3)o2)cc1, O=C(Nc1ccc(C(=O)Nc2cccc(C3=NCCN3)c2)cc1)Nc1ccc(C2=NCCN2)cc1
